In the library only some 2.5% were active in any assay of this set; here they are far more common.
L3MBTL1 inh: blocks human L3MBTL1; Q9Y468; AlphaScreen L3MBTL1–H3K9me1 peptide binding; Potency, µM (series often up to 57.1 µM), inactives show at the highest dose activity, negative = inhibition, hits mostly inhibitors; hit rate 0.66% among 230,000; AID 485360; note: % is set by controls: 0 for no effect and ±100 for the full control effect; nearly all actives have a fitted effect of over 60% in size
Target sequence (Q9Y468 whole entry, looked up): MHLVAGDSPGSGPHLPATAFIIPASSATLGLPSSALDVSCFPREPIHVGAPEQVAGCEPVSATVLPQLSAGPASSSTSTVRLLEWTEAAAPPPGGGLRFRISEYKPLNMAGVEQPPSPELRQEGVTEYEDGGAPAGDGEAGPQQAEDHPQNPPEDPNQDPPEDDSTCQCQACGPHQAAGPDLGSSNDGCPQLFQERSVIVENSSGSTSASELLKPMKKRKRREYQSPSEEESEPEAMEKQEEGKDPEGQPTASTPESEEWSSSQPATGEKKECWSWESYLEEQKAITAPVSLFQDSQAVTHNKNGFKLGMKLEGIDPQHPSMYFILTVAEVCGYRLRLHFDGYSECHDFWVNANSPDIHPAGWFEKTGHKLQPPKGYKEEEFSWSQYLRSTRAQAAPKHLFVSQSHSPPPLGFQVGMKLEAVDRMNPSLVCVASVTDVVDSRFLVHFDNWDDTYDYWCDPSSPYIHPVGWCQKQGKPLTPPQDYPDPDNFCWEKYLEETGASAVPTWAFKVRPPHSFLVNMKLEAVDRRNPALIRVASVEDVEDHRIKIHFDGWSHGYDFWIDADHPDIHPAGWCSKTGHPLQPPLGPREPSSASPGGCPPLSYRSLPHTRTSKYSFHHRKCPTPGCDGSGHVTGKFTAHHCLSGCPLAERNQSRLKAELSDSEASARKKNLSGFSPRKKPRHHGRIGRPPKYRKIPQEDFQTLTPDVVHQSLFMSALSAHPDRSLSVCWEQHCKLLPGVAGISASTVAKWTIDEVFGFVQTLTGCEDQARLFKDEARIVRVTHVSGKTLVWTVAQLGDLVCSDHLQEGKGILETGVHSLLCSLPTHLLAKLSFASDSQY
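L3MBTL1 (50 nM) pre-complexed 30 min with biotinylated H3(1-15)K9me1 peptide (75 nM), then compounds added for 30 min at room temperature; AlphaScreen streptavidin donor/nickel chelate acceptor beads (10 ug/mL final) read after 30 min dark incubation.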
Pol kappa inh: blocks human DNA polymerase kappa activity; Q9UBT6; purified Pol kappa, fluorescent DNA synthesis assay, 10 min; Potency, µM (highest dose often 107 µM), inactives show top-dose activity, negative = inhibition, most hits filed as inhibitors; hit rate 0.53% among 400,000; note: % is set by controls: 0 for no effect and ±100 for the full control effect
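Kinetic fluorescence screen: compound preincubated 15 min RT with 10 nM enzyme; 50 nM substrate (final) initiates; reads at 0/10 min.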
POLI inh: blocks human DNA polymerase iota activity; Q9UNA4; Pol iota fluorescent replication assay, 10 min; Potency, µM (doses to about 115 µM), for the others: top-dose activity, negative = inhibition, usual class: inhibitors; hit rate 1% among 390,000
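Pol iota at 10 nM preincubated 15 min with compounds at room temperature; reaction started with fluorescent substrate, 50 nM final. Fluorescence read kinetically at 0 and 10 min; buffer-only wells as negative control.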
APE1 inh: APE1 (human) endonuclease inhibition; hit rate 0.35% among 350,000; P27695; recombinant APE1, TAMRA/BHQ-2 abasic DNA cleavage fluorescence; AID 2517; Potency, µM (titrated, usually from 65.8 µM), for the others: at the highest dose activity change, negative = inhibition, hits mostly inhibitors;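 note: plate controls were vehicle for no effect and reference inhibitor for full effect; nearly all actives have a fitted effect of over 55% in size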
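APE1 at 0.75 nM preincubated 15 min at room temperature with compound. Reaction then started with 50 nM double-stranded THF-abasic substrate labelled with TAMRA/BHQ-2, and 525/598 nm fluorescence read kinetically. Activity taken as third-minus-first read difference, normalized to DMSO and NSC13755 controls.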
Pol eta inh: DNA polymerase eta (human) inhibition. AID 588591. recombinant Pol eta, fluorescent DNA replication assay. Potency, µM (titrated, usually from 114 µM), inactives show at the highest dose activity change, negative = inhibition, most hits filed as inhibitors. hit rate 1.2% among 390,000. Q9Y253; note: % is set by controls: 0 for no effect and ±100 for the full control effect
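Pol eta at 10 nM preincubated with compounds 15 min at room temperature; reaction started with fluorescent substrate (50 nM final) and read kinetically at 0 and 10 min.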
Pol beta inh: DNA polymerase beta (human) inhibition. P06746. hit rate 1.3% among 340,000. Pol beta primer extension/strand displacement, fluorescence kinetic. Potency, µM (highest dose often 114 µM), inactives show at the highest dose activity change, negative = inhibition, usual class: inhibitors; note: % is set by controls: 0 for no effect and ±100 for the full control effect
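Pol beta (10 nM) was preincubated with compound for 15 min at room temperature. The reaction was then started with 50 nM substrate and read immediately and after a further 10 min at room temperature.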
An asterisk follows results filed as active; u = inconclusive; x = no result given; ! = not active in a repeat; [ ] = remark or other dose. Calls come from the whole dose curve; as a rule, active = well fitted curve in the direction sought with a large enough effect; inconclusive = small, poorly fitted or top-dose-only effect, or another doubt; inactive = no such curve, though single readings can be large; an effect the other way counts as inactive or inconclusive. Potency is the fitted concentration of half-maximal effect.

SMILES	L3MBTL1 inh	Pol kappa inh	POLI inh	APE1 inh	Pol eta inh	Pol beta inh
COc1ccc2c(C)cc(SCC(=O)c3ccc4c(c3)OCO4)nc2c1	5%	-6%	-16%[58.9 µM]	-12%	-14%	50µM*
COc1ccc(Cl)cc1NC(=O)CSc1nc2sccc2c(=O)[nH]1	x	-16%	3%	37%	-29%	56µM*
CCCn1c(=O)c2sccc2n2c(CCCC(=O)NC3CCN(Cc4ccccc4)CC3)nnc12	x	-4%	15%	39%	-5%	-7%
O=[N+]([O-])c1ccc(SNc2ccccc2)c([N+](=O)[O-])c1	x	-19%	-4%	x	1%	x
Cc1nn(-c2cccc(C(F)(F)F)c2)c(Cl)c1/C=N/Nc1cccc(C(=O)O)c1	-9%	1%	0%	12%	-9%	56µM*
CC(C)(C)N/N=C/c1cc(Cl)cc([N+](=O)[O-])c1O	5%	-9%	-1%	0%	u	35µM*
Cc1ccc(/C=C/C(=O)O)cc1S(=O)(=O)Nc1ccccc1C(=O)O	u	-16%	60%	6%	45µM*	u
Cc1[nH]n(-c2ccccc2)c(=O)c1C(C[N+](=O)[O-])c1ccc(F)cc1 (stereo not drawn)	-1%	-6%	2.2µM*	1%	-20%	0%
O=C1NC(=O)/C(=C\c2ccc(Br)o2)S1	x	25µM*	u	-16%	22µM*	18µM*
COc1ccccc1NS(=O)(=O)c1cc(N)ccc1N1CCCC1	-14%	-12%	79µM*	28%	-25%	x
Cc1ccc(OCC(=O)NCC2(N3CCOCC3)CCCCC2)cc1C	x	u	89µM*	x	-14%	3%
O=C(CCC(=O)NNC(=O)COc1ccc(Br)cc1)NCc1ccccc1	-1%	2%	35%	-1%	-8%	u
COC(=O)[C@]1(C)N[C@H](CN(C)C(=O)c2ccccc2)[C@@H]2C(=O)N(C)C(=O)[C@@H]21	6%	-14%	u	27%	-5%	x
CCC1=NN2C(=N)/C(=C\c3cccn3-c3ccc(Br)cc3)C(=O)N=C2S1	x	-11%	u	-2%	-5%	-13%
Cc1ccc(C)n1-n1c(C)nc2sc(-c3ccccc3)cc2c1=O	-19%	-14%	-3%	-4%	-18%	-28%
COc1ccccc1N1CCN(C(=O)c2ccc3c(c2)NC(=O)C(CSCc2ccccc2C)N3)CC1 (stereo not drawn)	x	x	x	47%	x	u
CC(C)(C)C1CCc2c(sc(NC(=O)C3CC=CCC3C(=O)O)c2C#N)C1 (stereo not drawn)	-1%	-15%	6%	-1%	u	71µM*
CC(NC(=S)Nc1cccc(F)c1)C(c1cccs1)N1CCOCC1 (stereo not drawn)	x	-1%	44%	3%	-27%	5%
O=C(O)Cc1sc(Nc2cccc3ccccc23)nc1-c1ccccc1	-7%	-6%	-1%	17%	2%	x
Cc1cc2nc(-c3ccc(SCC(=O)Nc4ccc(S(=O)(=O)NC5CC5)cc4)nc3)[nH]c2cc1C	6%	-6%	u	0%	u	u
CCCc1cc(=O)oc2c(C)c(OCC(=O)N3CCC(C(=O)O)(c4ccccc4)CC3)ccc12	6%	1%	16%	15%	-16%	22%
O=C(N/N=C/c1cc(Br)c(Br)o1)C(O)c1ccccc1 (stereo not drawn)	-27%	-39%	u	u	50µM*	22µM*
COc1cccc(OCc2nnc(SCC(=O)NCc3ccco3)n2CCc2ccccc2)c1	-21%	u	u	u	14µM*	22µM*
COc1ccc(OC)c(-c2nnc3n2N=C(c2ccc(OC(F)F)c(OCC4CC4)c2)CS3)c1	-15%	-31%	u	19%	-24%	x
CCC1CN(C(=O)N2CCC(C(=O)Nc3cc(C)ccc3C)CC2)c2ccccc2O1 (stereo not drawn)	x	-16%	5%	x	-10%	-1%
N#CCC(=O)Nc1ccc(C(=O)N2CCN(S(=O)(=O)c3ccc4ccccc4c3)CC2)cc1	x	0%	-11%	-15%	-17%	21%
O=C(/C=C/c1ccc(-c2ccccc2)cc1)NCc1cccnc1	-1%[2.29 µM]	-2%	u	0%	-35%	50µM*
Cc1ccc(NC(=O)CSc2nnc(-c3ccccn3)n2N)c(Br)c1	25µM*	1%	12%	-4%	-7%	-4%
O=C(Nc1ccccc1SC(=O)c1ccccc1)c1ccccc1	x	x	x	x	-14%	x
CCOc1ccc(NC(=O)COc2ccccc2)c([N+](=O)[O-])c1	-16%	-6%	144%	0%	1%	59%
